Laboratory results taken from PubChem BioAssay (NCATS).
Inconclusive results are not listed. The source made the active and inactive calls. Unless noted, calls follow the shape of the dose curve; as a rule, active = well fitted curve in either direction with a large enough effect (not every such curve was filed as active); inconclusive = small, poorly fitted or top-dose-only effect, or another doubt; inactive = flat fitted curve, though single readings scatter.

What was measured:
[1] = target: Lysosomal acid glucosylceramidase (Homo sapiens) (UniProt P04062); assay: Glucocerebrosidase-p2 (AID 348; in the data active = potency below about 10 µM; also: potency is read from the fitted curve at half-maximal effect); details: purified GBA, blue fluorogenic substrate, 40 min
Summary of the method: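 Compounds titrated from 0.6 nM upwards against 0.2 nM enzyme in pH 5.9 citric acid/KH2PO4, taurocholate, tween-20; blue fluorogenic substrate 80 uM, 40 min room temperature, stopped and read Ex 365/Em 440 for AC50.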

[2] = AP1 Signaling Pathway (AID 357); details: ME-180 AP-1-bla reporter, EGF-induced, beta-lactamase ratio, 5 h; at 7.69 µM (top of the series) unless noted; also: % is scaled to controls: 0 for no effect and ±100 for the full control effect
Summary of the method: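 ME-180 cells with beta-lactamase reporter under AP-1 response element, stimulated with EC50 EGF; compounds tested in titration series, 5 h at 37 °C. CCF4 substrate added 2.5 h at room temperature; 460/530 nm emission ratio gave %activity and AC50.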

[3] = target: Cytochrome P450 1A2 (Homo sapiens) (UniProt P05177); assay: p450-cyp1a2 (AID 410; calls by dose curve; also: potency is read from the fitted curve at half-maximal effect;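 as to activity change, negative = inhibition: -100% = full effect of reference inhibitor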); details: recombinant CYP1A2, luciferin-ME demethylation, luminescence; series mostly up to 11.4 µM
Summary of the method: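 Human CYP1A2 (20nM) demethylated Luciferin-ME at its Km (100uM) in 100mM KPO4. After 10 min compound preincubation, NADPH regeneration ran the reaction 60 min at room temperature. Luciferin was read by luminescence, normalized to 57 uM furafylline.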

[4] = NFAT Signaling Pathway (AID 444); details: Jurkat NFAT-bla M1, carbachol, beta-lactamase ratio, 5 h; at 7.69 µM (top of the series) unless noted;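 also: carbachol stimulus at about its EC50 of 1 µM final; % is scaled to controls: 0 for no effect and ±100 for the full control effect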
Summary of the method: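 Jurkat cells carrying an NFAT-driven β-lactamase reporter and co-transfected muscarinic M1 receptor were treated with compound plus carbachol (1 uM final, an EC50 level) for 5 h at 37 °C. CCF4 loading followed for 1 h at RT; 460/530 nm ratio gave %activity.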

[5] = Stat Signaling Pathway (AID 446); details: ME-180 SIE beta-lactamase reporter, IL-6 stimulated, 5 h; at 7.69 µM (top of the series) unless noted;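 also: ME-180 cervical cancer cells given 40 pM IL-6 alongside compound; SIE-controlled beta-lactamase reporter measured as 460/530 nm FRET emission ratio; % is scaled to controls: 0 for no effect and ±100 for the full control effect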
Summary of the method: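 IL-6/STAT signaling read in ME-180 cells via an SIE beta-lactamase reporter. Stimulus was 40 pM IL-6 (its AC50) for 5 hrs, so both activation and inhibition register.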

[6] = target: Glucocorticoid receptor (Homo sapiens) (UniProt P04150); assay: GR-GFP Redistribution (AID 450;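 active = compounds whose dose series gives a full or clear partial fitted curve of increased nuclear translocation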; also: potency is read from the fitted curve at half-maximal effect); details: U2OS GR-GFP nuclear translocation, laser cytometry, 2 h
[7] = target: Mitogen-activated protein kinase 10 (Mus musculus) (UniProt Q61831); assay: JNK3 AlphaScreen Assay (AID 530); details: JNK3 lysate, c-Jun phosphorylation; series mostly up to 11.4 µM;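 also: kinase came from lysate of stimulated human HepG2 cells; signal reports phosphorylation of biotinylated GST-cJun 1-79 at Ser73 with 10 µM ATP; % is scaled to controls: 0 for no effect and ±100 for the full control effect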
Summary of the method: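 JNK3 came from HepG2 lysates pre-activated with IL-1beta and TNF-alpha and phosphorylated biotinylated GST-cJun (1-79) at 10 uM ATP, pH 7.6, room temperature. Compounds were titrated. AlphaScreen signal used anti-phospho-cJun (Ser73) antibody.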

[8] = target: 3',5'-cyclic-AMP phosphodiesterase 4B (Homo sapiens) (UniProt Q07343); assay: qHTS Assay for Inhibitors of PDE-IV (AID 607; active = well fitted activation curve with a large enough effect in the main read-out, with a control signal flat, not every such curve was filed as active; also: % of control where 0% means no effect); details: HEK293 ACTOne CNG channel cells, membrane potential fluorescence; series mostly up to 22.9 µM
Summary of the method: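 Live HEK293 cells with a modified cyclic nucleotide-gated (CNG) channel report intracellular cAMP via membrane-potential dye fluorescence (ex 535/em 590 nm). Endogenous PDE-IV was targeted. Compounds were tested at up to 22.9 uM final; RO 20-1724 100 uM served as control.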

[9] = target: Cytochrome P450 2C19 (Homo sapiens) (UniProt P33261); assay: qHTS Assay for Inhibitors and Substrates of Cytochrome P450 2C19 (AID 899; active = well fitted curve in the direction sought with a large enough effect; an effect the other way counts as inactive or inconclusive; also: % is scaled to controls: 0 for no effect and ±100 for the full control effect; nearly all actives have a fitted effect of over 60% in size); details: recombinant CYP2C19, luciferin-H EGE luminescence; series mostly up to 11.4 µM
Summary of the method: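 Human CYP2C19 (5nM) with Luciferin-H EGE at 10uM (its KM) in 50mM KPO4 was preincubated with compound for 10 min at 37C. NADPH regeneration started a 60 min 37C reaction. Luciferin was read by luminescence, normalized to 57uM ketoconazole.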

[10] = target: ATP-dependent 6-phosphofructokinase (Trypanosoma brucei brucei) (UniProt O15648); assay: qHTS Assay to Find Inhibitors of T. brucei phosphofructokinase: hit validation (AID 492961; active = well fitted curve in the direction sought with a large enough effect; an effect the other way counts as inactive or inconclusive); details: T. brucei PFK, ADP-Glo luminescence; series mostly up to 51.4 µM
Summary of the method: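 PFK 1.25 nM, F6P 0.5 mM, ATP 0.1 mM, MgCl2 5 mM, 0.1 M TEA pH 8.0, Tween20 0.01%, BSA 0.1%; 45 min RT. ADP-Glo two-step detection, luminescence. qHTS titration; curve fitting with curve-class categorization.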

[11] = qHTS profiling for inhibitors of Plasmodium falciparum proliferation (AID 504749; active = well fitted curve in the direction sought with a large enough effect; an effect the other way counts as inactive or inconclusive; also: nearly all actives have a fitted effect of over 60% in size; also: potency is read from the fitted curve at half-maximal effect;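 as to activity, negative = inhibition: 0% = DMSO vehicle and full inhibition = artemisinin control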); details: P. falciparum in erythrocytes, SYBR Green DNA, 72 h, at 28.7 µM (top of the series)
Summary of the method: (§1)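 P. falciparum-infected erythrocytes (0.3% parasitemia, 2.5% hematocrit final) were exposed to compounds for 72 h at 37 C in 5% CO2, then lysed with SYBR Green buffer overnight at room temperature; parasite DNA fluorescence was normalized to artemisinin and DMSO controls.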

CP192 = assay: as above; details: P. falciparum in erythrocytes, SYBR Green DNA, 72 h; series mostly up to 28.7 µM
Summary of the method: as §1

CP203 = assay: as above; details: P. falciparum in erythrocytes, SYBR Green DNA, 72 h; series mostly up to 28.7 µM
Summary of the method: as §1

W2 = assay: as above; details: P. falciparum in erythrocytes, SYBR Green DNA, 72 h; series mostly up to 28.7 µM
Summary of the method: as §1

[12] = target: Glucocorticoid receptor (Homo sapiens) (UniProt P04150); assay: GR-EFC Redistribution (AID 451; calls by dose curve; also: potency is read from the fitted curve at half-maximal effect); details: CHO-K1 GR-EFC translocation, beta-gal luminescence, 2 h
Summary of the method: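 CHO-K1 cells stably expressing nuclear-localized β-gal enzyme acceptor and GR fused C-terminally to the enzyme donor fragment; ligand-driven nuclear translocation restores β-gal by complementation. Compounds titrated up to 46 uM final, 2 h at 37 °C; luminescence read.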

[13] = target: Cytochrome P450 3A4 (Homo sapiens) (UniProt P08684); assay: qHTS Assay for Activators of Cytochrome P450 3A4 (AID 885; active = well fitted curve in the direction sought with a large enough effect; an effect the other way counts as inactive or inconclusive; also: nearly all actives have a fitted effect of over 65% in size); details: recombinant CYP3A4, Luciferin-PPXE luminescence, 60 min; series mostly up to 11.4 µM
Summary of the method: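 Quantitative HTS format: compounds preincubated with 20nM human CYP3A4 and Luciferin-PPXE substrate at KM, reaction started by NADPH regeneration, stopped after 60 min, luciferase luminescence read 20 min later.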

[14] = qHTS Assay for Identification of Small Molecule Agonists for Hypoxia Response Element Signaling Pathway (AID 914; active = well fitted activation curve with a large enough effect in the signal ratio, with a control signal flat, not every such curve was filed as active; the % refers to the signal ratio; also: % of control where 0% means no effect); details: ME-180 (cervical carcinoma) HRE-bla reporter, beta-lactamase ratio, CoCl2, 17 h; activation: active compounds read high
Summary of the method: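 Cells were plated overnight, pin-dosed with compound in a titration series, co-stimulated with EC50 CoCl2 and incubated 17 hours at 37 degrees Celsius. CCF4 substrate was then loaded, and AC50 values came from the 460nm/530nm ratio.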

[15] = target: Cytochrome P450 3A4 (Homo sapiens) (UniProt P08684); assay: qHTS Assay for Inhibitors and Substrates of Cytochrome P450 3A4 (AID 884; active = well fitted curve in the direction sought with a large enough effect; an effect the other way counts as inactive or inconclusive; also: potency is read from the fitted curve at half-maximal effect; nearly all actives have a fitted effect of over 50% in size); details: recombinant CYP3A4, Luciferin-PPXE luminescence; series mostly up to 57.1 µM
Summary of the method: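 20 nM human CYP3A4 with 25 uM Luciferin-PPXE (at KM) in 200 mM KPO4, preincubated 10 min with compound; NADPH regeneration started a 60 min RT reaction. Luciferin detected by luminescence, normalized to 57 uM ketoconazole as full inhibition.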

Sequence of Glucocorticoid receptor (Homo sapiens) (P04150 whole entry, looked up, the tested form may be a part): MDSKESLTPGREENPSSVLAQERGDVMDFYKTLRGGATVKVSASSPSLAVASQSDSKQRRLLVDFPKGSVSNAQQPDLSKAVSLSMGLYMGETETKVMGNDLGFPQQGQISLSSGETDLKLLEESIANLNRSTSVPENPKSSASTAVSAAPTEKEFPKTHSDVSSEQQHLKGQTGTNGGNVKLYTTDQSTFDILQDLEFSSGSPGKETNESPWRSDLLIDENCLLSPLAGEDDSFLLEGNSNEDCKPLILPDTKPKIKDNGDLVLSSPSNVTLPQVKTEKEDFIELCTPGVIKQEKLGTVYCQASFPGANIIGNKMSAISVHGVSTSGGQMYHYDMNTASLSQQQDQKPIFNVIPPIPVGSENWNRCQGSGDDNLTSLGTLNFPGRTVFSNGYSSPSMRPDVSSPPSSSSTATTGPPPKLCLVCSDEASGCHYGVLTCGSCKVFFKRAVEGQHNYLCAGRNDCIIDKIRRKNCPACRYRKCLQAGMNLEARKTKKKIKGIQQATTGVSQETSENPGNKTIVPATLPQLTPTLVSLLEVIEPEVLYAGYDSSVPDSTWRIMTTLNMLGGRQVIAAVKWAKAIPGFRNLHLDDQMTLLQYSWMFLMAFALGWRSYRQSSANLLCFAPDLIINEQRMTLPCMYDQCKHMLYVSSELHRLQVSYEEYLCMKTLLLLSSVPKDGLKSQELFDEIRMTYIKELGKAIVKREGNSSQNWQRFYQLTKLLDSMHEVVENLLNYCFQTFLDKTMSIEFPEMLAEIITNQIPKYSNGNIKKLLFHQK
Sequence of Lysosomal acid glucosylceramidase (Homo sapiens) (P04062 whole entry, looked up): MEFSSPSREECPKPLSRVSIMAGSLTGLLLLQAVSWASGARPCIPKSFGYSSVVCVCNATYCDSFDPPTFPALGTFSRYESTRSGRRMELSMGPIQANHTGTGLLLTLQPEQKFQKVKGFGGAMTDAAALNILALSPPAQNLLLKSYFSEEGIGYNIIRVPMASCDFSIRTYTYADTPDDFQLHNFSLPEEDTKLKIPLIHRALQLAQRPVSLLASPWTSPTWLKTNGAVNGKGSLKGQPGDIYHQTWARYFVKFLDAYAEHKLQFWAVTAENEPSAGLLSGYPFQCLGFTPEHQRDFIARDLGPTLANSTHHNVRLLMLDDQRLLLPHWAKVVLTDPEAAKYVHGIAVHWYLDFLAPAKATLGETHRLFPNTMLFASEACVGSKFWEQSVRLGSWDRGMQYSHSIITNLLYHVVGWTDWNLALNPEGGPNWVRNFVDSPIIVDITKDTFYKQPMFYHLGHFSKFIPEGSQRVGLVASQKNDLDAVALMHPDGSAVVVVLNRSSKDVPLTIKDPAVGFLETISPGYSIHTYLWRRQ
Sequence of Cytochrome P450 1A2 (Homo sapiens) (P05177 whole entry, looked up): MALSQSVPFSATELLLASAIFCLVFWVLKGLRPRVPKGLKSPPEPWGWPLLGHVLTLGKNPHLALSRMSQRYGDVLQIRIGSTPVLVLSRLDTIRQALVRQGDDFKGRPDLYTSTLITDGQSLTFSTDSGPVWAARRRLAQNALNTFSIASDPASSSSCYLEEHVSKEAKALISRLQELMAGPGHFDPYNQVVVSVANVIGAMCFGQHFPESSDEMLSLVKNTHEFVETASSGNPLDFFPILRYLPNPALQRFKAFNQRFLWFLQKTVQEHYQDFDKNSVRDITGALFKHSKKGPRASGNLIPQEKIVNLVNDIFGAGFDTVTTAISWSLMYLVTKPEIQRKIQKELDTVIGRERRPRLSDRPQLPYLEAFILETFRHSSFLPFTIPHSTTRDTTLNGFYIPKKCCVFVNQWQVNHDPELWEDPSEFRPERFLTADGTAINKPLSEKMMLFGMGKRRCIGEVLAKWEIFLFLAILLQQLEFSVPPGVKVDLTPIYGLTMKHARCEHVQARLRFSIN
Sequence of Cytochrome P450 3A4 (Homo sapiens) (P08684 whole entry, looked up): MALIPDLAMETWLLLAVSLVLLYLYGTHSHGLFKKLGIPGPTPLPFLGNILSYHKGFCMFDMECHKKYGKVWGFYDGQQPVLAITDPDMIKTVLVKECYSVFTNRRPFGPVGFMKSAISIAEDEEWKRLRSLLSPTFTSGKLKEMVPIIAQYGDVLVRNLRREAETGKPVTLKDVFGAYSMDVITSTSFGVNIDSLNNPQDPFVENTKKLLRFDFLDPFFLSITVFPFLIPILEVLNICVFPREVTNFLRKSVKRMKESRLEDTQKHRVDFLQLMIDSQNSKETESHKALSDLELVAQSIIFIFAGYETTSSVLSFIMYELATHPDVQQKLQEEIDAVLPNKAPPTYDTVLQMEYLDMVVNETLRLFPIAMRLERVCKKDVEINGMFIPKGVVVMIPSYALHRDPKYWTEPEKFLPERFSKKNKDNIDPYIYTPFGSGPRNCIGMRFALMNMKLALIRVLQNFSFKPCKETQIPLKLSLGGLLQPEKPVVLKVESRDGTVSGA
Sequence of 3',5'-cyclic-AMP phosphodiesterase 4B (Homo sapiens) (Q07343 whole entry, looked up): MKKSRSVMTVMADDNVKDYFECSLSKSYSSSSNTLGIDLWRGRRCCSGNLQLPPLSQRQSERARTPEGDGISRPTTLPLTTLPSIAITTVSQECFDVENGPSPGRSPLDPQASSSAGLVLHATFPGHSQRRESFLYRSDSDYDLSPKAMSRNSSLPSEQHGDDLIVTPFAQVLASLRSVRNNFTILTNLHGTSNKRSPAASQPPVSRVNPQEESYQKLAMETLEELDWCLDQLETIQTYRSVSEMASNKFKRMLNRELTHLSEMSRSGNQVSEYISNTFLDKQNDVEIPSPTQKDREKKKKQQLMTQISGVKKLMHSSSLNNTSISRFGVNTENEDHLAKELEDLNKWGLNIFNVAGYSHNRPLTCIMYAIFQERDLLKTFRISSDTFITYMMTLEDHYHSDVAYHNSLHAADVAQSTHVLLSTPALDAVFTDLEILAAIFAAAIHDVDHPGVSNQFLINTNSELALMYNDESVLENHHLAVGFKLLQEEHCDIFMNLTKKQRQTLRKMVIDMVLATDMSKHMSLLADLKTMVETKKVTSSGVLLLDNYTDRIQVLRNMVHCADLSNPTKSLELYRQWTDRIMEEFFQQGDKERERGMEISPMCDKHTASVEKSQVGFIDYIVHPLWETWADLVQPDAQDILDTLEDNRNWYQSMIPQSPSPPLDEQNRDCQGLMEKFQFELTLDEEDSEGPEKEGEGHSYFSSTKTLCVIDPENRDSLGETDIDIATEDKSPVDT
Sequence of ATP-dependent 6-phosphofructokinase (Trypanosoma brucei brucei) (O15648 whole entry, looked up): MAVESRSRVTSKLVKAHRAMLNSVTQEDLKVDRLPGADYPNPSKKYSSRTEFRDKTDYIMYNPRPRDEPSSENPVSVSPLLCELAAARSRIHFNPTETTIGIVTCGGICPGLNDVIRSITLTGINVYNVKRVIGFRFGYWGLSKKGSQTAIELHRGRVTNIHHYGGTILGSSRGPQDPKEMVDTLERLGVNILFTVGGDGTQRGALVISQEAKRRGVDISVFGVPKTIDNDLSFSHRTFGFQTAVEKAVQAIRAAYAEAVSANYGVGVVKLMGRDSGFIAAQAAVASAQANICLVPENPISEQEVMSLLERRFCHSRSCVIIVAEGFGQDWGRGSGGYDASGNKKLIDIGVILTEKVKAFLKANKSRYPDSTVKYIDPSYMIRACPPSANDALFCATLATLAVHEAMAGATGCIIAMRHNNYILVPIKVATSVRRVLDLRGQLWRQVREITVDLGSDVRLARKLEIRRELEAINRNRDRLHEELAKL
Sequence of Cytochrome P450 2C19 (Homo sapiens) (P33261 whole entry, looked up): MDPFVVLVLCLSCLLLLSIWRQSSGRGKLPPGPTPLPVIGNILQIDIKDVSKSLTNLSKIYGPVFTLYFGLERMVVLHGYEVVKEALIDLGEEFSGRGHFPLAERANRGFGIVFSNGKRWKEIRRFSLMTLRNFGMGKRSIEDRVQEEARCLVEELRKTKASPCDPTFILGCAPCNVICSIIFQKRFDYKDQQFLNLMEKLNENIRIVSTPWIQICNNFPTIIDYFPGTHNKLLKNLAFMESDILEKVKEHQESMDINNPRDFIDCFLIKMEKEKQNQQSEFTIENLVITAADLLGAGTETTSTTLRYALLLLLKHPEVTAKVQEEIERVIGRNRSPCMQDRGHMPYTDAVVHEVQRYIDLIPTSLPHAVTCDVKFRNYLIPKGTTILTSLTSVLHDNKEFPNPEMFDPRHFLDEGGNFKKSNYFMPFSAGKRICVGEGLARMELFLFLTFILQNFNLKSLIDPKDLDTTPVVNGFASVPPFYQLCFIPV

CSc1nnnc2ccccc12
active: Potency [3] 3.16 µM
inactive: Potency [1] > 11.4 µM | activity change, negative = inhibition [2] -4.35% | activity change, negative = inhibition [4] 3.54% | activity, negative = inhibition [5] 0.181% | Potency [6] > 46 µM | Potency [7] | Potency [8] | Potency [9]

O=C(O)[C@@H](O)[C@@H](O)[C@H](O)[C@H](O)CO
inactive: Potency [1] > 11.4 µM | activity change, negative = inhibition [2] -1.8% | activity change, negative = inhibition [3] -5.5% [at 2.29 µM] | activity change, negative = inhibition [4] 5.42% | activity, negative = inhibition [5] -3.53% | Potency [7] | Potency [8] | outcome [10] | activity, negative = inhibition ([11]; parasite line B) -24% | Potency (CP192) | Potency (CP203)
active: Potency (W2) 4.78 µM

Cc1nc2cnc(Oc3cccc(Cl)c3)nc2n(C[C@H]2CCCO2)c1=O
active: Potency [3] 7.94 µM
inactive: Potency [1] > 11.4 µM | activity change, negative = inhibition [2] -15.8% | activity change, negative = inhibition [4] -3.55% | activity, negative = inhibition [5] -6.17% | Potency [12] > 46 µM | Potency [7] | Potency [8] | Potency [13]

COc1ccc(C(=O)N2CCC3(CCCN(C(=O)Nc4cccc(F)c4)C3)CC2)cc1
inactive: Potency [1] > 11.4 µM | activity change, negative = inhibition [2] -10.3% | activity change, negative = inhibition [4] 5.86% | activity, negative = inhibition [5] -13.8% | Potency [12] > 46 µM | Potency [7] | Potency [13]
active: Potency [3] 20 µM

Cn1c(=O)c2[nH]c(/N=N\N3CCN(CCO)CC3)nc2n(C)c1=O
inactive: Potency [1] > 11.4 µM | activity change, negative = inhibition [2] 6.96% | activity change, negative = inhibition [3] -14.7% [at 2.29 µM] | activity change, negative = inhibition [4] 7.64% | activity, negative = inhibition [5] 11.6% | Potency [12] > 9.22 µM | Potency [7] | Potency [8]

C[C@]12CC[C@H]3c4ccc(O)cc4CC[C@@H]3[C@H]1CC[C@@H]2OP(=O)(O)O
inactive: Potency [1] > 11.4 µM | activity change, negative = inhibition [2] -3.92% | activity change, negative = inhibition [3] -11.2% [at 2.29 µM] | activity change, negative = inhibition [4] 9.37% | activity, negative = inhibition [5] 2.17% | Potency [7] | Potency [8] | activation [14] 11.8% | outcome [10] | activity, negative = inhibition ([11]; parasite line A) 12.7% | activity, negative = inhibition ([11]; parasite line B) 13.6% | Potency (CP192) | Potency (CP203) | Potency (W2)

O=C(O)/C=C\C(=O)Nc1ccc2c(c1)C(=O)c1cc(F)ccc1-2
active: Potency [3] 0.794 µM | Potency [15] 3.16 µM
inactive: Potency [1] > 11.4 µM | activity change, negative = inhibition [2] -12.9% | activity change, negative = inhibition [4] 9.23% | activity, negative = inhibition [5] 0.748% | Potency [12] > 9.22 µM | Potency [7]
